# In PubChem BioAssay (NCATS):
# Records with an inconclusive call do not appear. Entries that show only a call come without a potency. Active and inactive are the calls of the source. Calls come from the whole dose curve; as a rule, active = well fitted curve in the direction sought with a large enough effect; inconclusive = small, poorly fitted or top-dose-only effect, or another doubt; inactive = no such curve, though single readings can be large; an effect the other way counts as inactive or inconclusive.
# What was measured:
# [1] = Quantitative High-Throughput drug screen in 47 multiple myeloma cell lines against the NCATS MIPE library collection: JIM3_ECACC cell viability assay (AID 1918963; note: nearly all actives have a fitted effect of over 35% in size; note: potency is the fitted concentration of half-maximal effect)
# Procedure, shortened: (§1)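 qHTS of the MIPE 4.0 collection: 500 myeloma cells/well, 48 h drug exposure at 37C in 5% CO2, then CellTiter-Glo for 5 min at room temperature before luminescence reading.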
# [2] = Quantitative High-Throughput drug screen in 47 multiple myeloma cell lines against the NCATS MIPE library collection: JIM1_ECACC cell viability assay (AID 1918964)
# Procedure, shortened: (§2)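 Relative luminescence from CellTiter-Glo served as the viability signal, referenced to DMSO-treated (100%) and cell-free medium (0%) controls. Treatment lasted 48 hours at 37C with 500 cells per well.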
# [3] = Quantitative High-Throughput drug screen in 47 multiple myeloma cell lines against the NCATS MIPE library collection: INA6_PLB cell viability assay (AID 1918965; note: nearly all actives have a fitted effect of over 55% in size; note: potency is the fitted concentration of half-maximal effect)
# Procedure, shortened: (§3)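 Luminescent ATP measurement with CellTiter-Glo gives viability, scaled between DMSO-only wells (100%) and media-only wells (0%). Cells, 500 per well, faced library compounds for 48 hours at 37C.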
# [4] = Quantitative High-Throughput drug screen in 47 multiple myeloma cell lines against the NCATS MIPE library collection: JJN3_DSMZ cell viability assay (AID 1918966; note: nearly all actives have a fitted effect of over 50% in size; note: potency is the fitted concentration of half-maximal effect)
# Procedure, shortened: as §2
# [5] = Quantitative High-Throughput drug screen in 47 multiple myeloma cell lines against the NCATS MIPE library collection: H1112_PLB cell viability assay (AID 1918967; note: nearly all actives have a fitted effect of over 30% in size; note: potency is the fitted concentration of half-maximal effect)
# Procedure, shortened: as §2
# [6] = Quantitative High-Throughput drug screen in 47 multiple myeloma cell lines against the NCATS MIPE library collection: Karpas25_ECACC cell viability assay (AID 1918968; note: nearly all actives have a fitted effect of over 35% in size; note: potency is the fitted concentration of half-maximal effect)
# Procedure, shortened: as §2
# [7] = Quantitative High-Throughput drug screen in 47 multiple myeloma cell lines against the NCATS MIPE library collection: KMS27_JCRB cell viability assay (AID 1918970); note: nearly all actives have a fitted effect of over 30% in size; note: potency is the fitted concentration of half-maximal effect
# Procedure, shortened: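 CellTiter-Glo luminescence after 48 h drug exposure at 37 °C; 500 cells/well, 1536-well format, pin-tool compound addition; DMSO = 100%, media-only = 0% viability.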
# [8] = Quantitative High-Throughput drug screen in 47 multiple myeloma cell lines against the NCATS MIPE library collection: KMS12BM_JCRB cell viability assay (AID 1918971); note: nearly all actives have a fitted effect of over 35% in size; note: potency is the fitted concentration of half-maximal effect
# Procedure, shortened: (§4)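 Steps: seed 500 cells per well; pin-transfer MIPE 4.0 library; incubate 48 h at 37C, 5% CO2, humidified; add CellTiter-Glo, 5 min room temperature; read luminescence.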
# [9] = Quantitative High-Throughput drug screen in 47 multiple myeloma cell lines against the NCATS MIPE library collection: KMS12PE_JCRB cell viability assay (AID 1918972); note: nearly all actives have a fitted effect of over 30% in size
# Procedure, shortened: as §3
# [10] = Quantitative High-Throughput drug screen in 47 multiple myeloma cell lines against the NCATS MIPE library collection: MMM1_PLB cell viability assay (AID 1918976); note: nearly all actives have a fitted effect of over 35% in size; note: potency is the fitted concentration of half-maximal effect
# Procedure, shortened: (§5)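 qHTS format: cells plated (500/well), pin-dosed with MIPE 4.0 compounds, kept 48 h at 37 °C. Readout was CellTiter-Glo luminescence, median RLU.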
# [11] = Quantitative High-Throughput drug screen in 47 multiple myeloma cell lines against the NCATS MIPE library collection: MOLP8_DSMZ cell viability assay (AID 1918977); note: nearly all actives have a fitted effect of over 45% in size; note: potency is the fitted concentration of half-maximal effect
# Procedure, shortened: as §5
# [12] = Quantitative High-Throughput drug screen in 47 multiple myeloma cell lines against the NCATS MIPE library collection: NCIH929_DSMZ cell viability assay (AID 1918978); note: nearly all actives have a fitted effect of over 35% in size; note: potency is the fitted concentration of half-maximal effect
# Procedure, shortened: as §5
# [13] = Quantitative High-Throughput drug screen in 47 multiple myeloma cell lines against the NCATS MIPE library collection: OCIMY1_PLB cell viability assay (AID 1918979); note: nearly all actives have a fitted effect of over 35% in size; note: potency is the fitted concentration of half-maximal effect
# Procedure, shortened: as §5
# [14] = Quantitative High-Throughput drug screen in 47 multiple myeloma cell lines against the NCATS MIPE library collection: MM1S_ATCC cell viability assay (AID 1918980); note: nearly all actives have a fitted effect of over 45% in size; note: potency is the fitted concentration of half-maximal effect
# Procedure, shortened: as §5
# [15] = Quantitative High-Throughput drug screen in 47 multiple myeloma cell lines against the NCATS MIPE library collection: MM1R_ATCC cell viability assay (AID 1918981); note: nearly all actives have a fitted effect of over 35% in size; note: potency is the fitted concentration of half-maximal effect
# Procedure, shortened: as §5
# [16] = Quantitative High-Throughput drug screen in 47 multiple myeloma cell lines against the NCATS MIPE library collection: LP1_DSMZ cell viability assay (AID 1918982); note: nearly all actives have a fitted effect of over 35% in size; note: potency is the fitted concentration of half-maximal effect
# Procedure, shortened: as §5
# [17] = Quantitative High-Throughput drug screen in 47 multiple myeloma cell lines against the NCATS MIPE library collection: KMS21BM_JCRB cell viability assay (AID 1918974); conditions: ATP luminescence, 48 h; viability: at 45.8 µM (top of the series) unless noted
# Procedure, shortened: as §2
# [18] = Quantitative High-Throughput drug screen in 47 multiple myeloma cell lines against the NCATS MIPE library collection: KMS26_JCRB cell viability assay (AID 1918975); note: nearly all actives have a fitted effect of over 45% in size; note: potency is the fitted concentration of half-maximal effect
# Procedure, shortened: as §4
# [19] = Quantitative High-Throughput drug screen in 47 multiple myeloma cell lines against the NCATS MIPE library collection: KHM11_PLB cell viability assay (AID 1918962); note: nearly all actives have a fitted effect of over 35% in size
# Procedure, shortened: as §1
# [20] = Quantitative High-Throughput drug screen in 47 multiple myeloma cell lines against the NCATS MIPE library collection: KMS20_JCRB cell viability assay (AID 1918973); note: nearly all actives have a fitted effect of over 45% in size; note: potency is the fitted concentration of half-maximal effect
# Procedure, shortened: as §2
SMILES,Potency [1],Potency [2],Potency [3],Potency [4],Potency [5],Potency [6],Potency [7],Potency [8],Potency [9],Potency [10],Potency [11],Potency [12],Potency [13],Potency [14],Potency [15],Potency [16],Potency [17],Potency [18],Potency [19],Potency [20]
C[C@@H]1CC(=O)NN=C1c1ccc(NN=C(C#N)C#N)cc1,20.9 µM (active),inactive,18.7 µM (active),20.9 µM (active),20.9 µM (active),18.7 µM (active),inactive,18.7 µM (active),inactive,18.7 µM (active),26.4 µM (active),20.9 µM (active),23.5 µM (active),23.5 µM (active),20.9 µM (active),20.9 µM (active),–,–,–,–
COc1cc2c(c(OC)c1OC)-c1ccc(OC)c(=O)cc1[C@@H](NC(C)=O)CC2,inactive,inactive,inactive,–,–,inactive,–,–,inactive,–,–,inactive,–,–,–,inactive,inactive,–,–,–
CC[N+](CC)(CC)CCOc1cccc(OCC[N+](CC)(CC)CC)c1OCC[N+](CC)(CC)CC,inactive,inactive,–,inactive,inactive,inactive,–,–,–,–,–,inactive,inactive,inactive,inactive,inactive,–,inactive,–,–
CN(C)c1nc(N(C)C)nc(N(C)C)n1,inactive,–,–,–,–,inactive,inactive,inactive,inactive,–,–,inactive,inactive,–,inactive,inactive,–,inactive,inactive,inactive
CC(C)(C)C(=O)Oc1ccc(S(=O)(=O)Nc2ccccc2C(=O)NCC(=O)O)cc1,inactive,inactive,–,–,–,–,inactive,inactive,inactive,–,–,–,inactive,–,inactive,inactive,–,inactive,–,–
CS(=O)(=O)Nc1ccc([N+](=O)[O-])cc1Oc1ccccc1,inactive,–,–,–,–,–,inactive,20.9 µM (active),inactive,11.8 µM (active),–,inactive,inactive,16.6 µM (active),20.9 µM (active),–,–,18.7 µM (active),inactive,–
O=C1Cc2cc(CCN3CCN(c4nsc5ccccc45)CC3)c(Cl)cc2N1,23.5 µM (active),inactive,18.7 µM (active),–,23.5 µM (active),18.7 µM (active),8.33 µM (active),20.9 µM (active),–,23.5 µM (active),–,23.5 µM (active),20.9 µM (active),–,20.9 µM (active),–,–,–,–,–
NC12CC3CC(CC(C3)C1)C2,inactive,–,26.4 µM (active),inactive,–,0.118 µM (active),–,inactive,–,inactive,–,16.6 µM (active),–,1.18 µM (active),–,–,–,–,–,–
COc1ccccc1OCC(O)CN1CCN(CC(=O)Nc2c(C)cccc2C)CC1 (stereo not drawn),inactive,inactive,inactive,–,–,–,inactive,inactive,inactive,–,–,–,–,–,inactive,inactive,–,inactive,–,inactive
CN(CCOc1ccc(NS(C)(=O)=O)cc1)CCc1ccc(NS(C)(=O)=O)cc1,inactive,inactive,inactive,inactive,–,inactive,–,–,inactive,–,inactive,inactive,inactive,–,inactive,inactive,–,inactive,–,–
Clc1ccc2nsnc2c1NC1=NCCN1,inactive,–,inactive,–,inactive,inactive,inactive,–,–,–,inactive,inactive,inactive,–,inactive,inactive,–,–,–,–
CN(C)CCC=C1c2ccccc2C=Cc2ccccc21,–,–,–,18.7 µM (active),–,1.66 µM (active),inactive,1.48 µM (active),inactive,4.18 µM (active),–,inactive,inactive,–,18.7 µM (active),–,–,6.62 µM (active),inactive,14.8 µM (active)
CCN1CCCC1CNC(=O)c1cc(S(=O)(=O)CC)c(N)cc1OC (stereo not drawn),inactive,inactive,inactive,inactive,inactive,inactive,inactive,–,inactive,5.26 µM (active),inactive,–,–,–,inactive,inactive,–,inactive,–,inactive
NCCCCCC(=O)O,inactive,inactive,–,0.0187 µM (active),inactive,inactive,–,inactive,–,0.296 µM (active),inactive,inactive,inactive,16.6 µM (active),inactive,inactive,–,inactive,–,inactive
Cc1cn([C@H]2C[C@H](N=[N+]=[N-])[C@@H](CO)O2)c(=O)[nH]c1=O,26.4 µM (active),inactive,–,5.26 µM (active),23.5 µM (active),26.4 µM (active),5.26 µM (active),inactive,–,–,inactive,23.5 µM (active),–,3.32 µM (active),inactive,–,–,–,–,–
Cc1cc(C(C)(C)C)cc(C)c1CC1=NCCN1,inactive,–,–,–,inactive,inactive,–,–,inactive,–,inactive,inactive,–,–,inactive,–,–,inactive,inactive,inactive
CCOC(=O)c1ncn2c1CN(C)C(=O)c1cc(F)ccc1-2,inactive,inactive,inactive,–,inactive,inactive,–,5.9 µM (active),inactive,6.62 µM (active),–,inactive,inactive,18.7 µM (active),18.7 µM (active),inactive,–,–,–,–
